Experimental data published in PubChem BioAssay AID1645882 (National Center for Advancing Translational Sciences (NCATS), 2021).
“And” between values parts separate entries of the source, which are not always exact repeats. Equal values may be shown once. The whole screen tested about 16,000 compounds, of which about 120 (0.75%) were called active. Not shown: some 4% with an inconclusive outcome. The call rests on the fitted dose curve; in most records, active means well fitted inhibition curve with a large enough effect; inconclusive means small, poorly fitted or top-dose-only effect; inactive means no such curve, though single readings can be large or run the other way. The full list was thinned out, with actives kept by preference. More than one record can exist for a structure, and the calls need not agree.

What follows are molecules tested against Rap guanine nucleotide exchange factor 3 (Homo sapiens) (UniProt O95398) (assay: Validation qHTS for antagonist of cAMP-regulated guanine nucleotide exchange factor 3 (EPAC1)). Settings: EPAC1 Rap1B-BODIPY-GDP exchange, fluorescence; series mostly up to 150 µM; activity change, negative = inhibition: at the top concentration.
Sequence of Rap guanine nucleotide exchange factor 3 (Homo sapiens) (O95398 whole entry, looked up): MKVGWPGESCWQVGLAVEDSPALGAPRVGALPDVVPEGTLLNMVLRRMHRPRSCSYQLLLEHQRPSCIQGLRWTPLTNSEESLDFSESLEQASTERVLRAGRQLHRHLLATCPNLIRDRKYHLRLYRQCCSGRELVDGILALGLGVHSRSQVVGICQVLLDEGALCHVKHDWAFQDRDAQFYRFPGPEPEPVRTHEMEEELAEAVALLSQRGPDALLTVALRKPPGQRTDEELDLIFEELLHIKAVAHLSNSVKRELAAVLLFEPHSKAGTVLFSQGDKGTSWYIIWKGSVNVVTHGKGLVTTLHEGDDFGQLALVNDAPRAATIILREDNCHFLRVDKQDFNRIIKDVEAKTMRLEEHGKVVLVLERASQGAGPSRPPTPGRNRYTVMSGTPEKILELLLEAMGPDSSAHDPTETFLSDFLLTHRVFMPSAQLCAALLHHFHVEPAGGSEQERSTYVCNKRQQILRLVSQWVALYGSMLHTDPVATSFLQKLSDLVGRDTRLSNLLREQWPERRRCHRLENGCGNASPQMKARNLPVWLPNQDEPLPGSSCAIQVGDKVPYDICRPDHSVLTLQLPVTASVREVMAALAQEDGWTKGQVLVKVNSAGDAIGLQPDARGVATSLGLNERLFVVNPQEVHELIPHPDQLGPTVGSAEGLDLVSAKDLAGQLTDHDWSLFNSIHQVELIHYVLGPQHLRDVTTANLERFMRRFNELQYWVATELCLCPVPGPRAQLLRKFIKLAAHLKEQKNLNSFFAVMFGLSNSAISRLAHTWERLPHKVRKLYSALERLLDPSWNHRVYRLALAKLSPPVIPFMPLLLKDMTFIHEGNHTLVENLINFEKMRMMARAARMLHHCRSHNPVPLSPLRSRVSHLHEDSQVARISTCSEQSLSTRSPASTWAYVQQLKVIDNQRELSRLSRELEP
Outline: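 Nucleotide exchange followed as fluorescence loss when BODIPY-GDP leaves Rap1B (480 nm excitation, 540 nm emission), read at 5 min intervals over 30 min. Reaction: 100 nM EPAC1, 250 nM RAP1B-BODIPY-GDP, 50 uM GDP; ATA and DMSO define normalization.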
Further: nearly all actives have a fitted effect of over 75% in size.
Potency means the concentration at half of the fitted maximal effect.
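Wherever activity change, negative = inhibition is given: plate controls were DMSO for no effect and ATA control for full effect.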

SMILES | activity change, negative = inhibition | Potency
Nc1ncnc2c1nc(Br)n2C1OC(CO)C(O)C1O (stereo not drawn) | 8.26% (inactive) | –
CN1CCN(c2ncc3nc(-c4ccccc4)c(=O)n(CCC#N)c3n2)CC1 | 5.83% (inactive) | –
CCCc1c(OCCCOc2ccc(OCC(=O)O)cc2)ccc(CC=O)c1O | – | 100 µM (active)
Cc1ccc(CN2C[C@H](Sc3ccccn3)C[C@H]2C(=O)Nc2ccc3sc(C)nc3c2)c(C)c1 | 2.23% (inactive) | –
CCCN1CCC(=O)N([C@H](CO)Cc2ccccc2)CC1 | 7.95% (inactive) | –
O=C(c1cccc(F)c1)N1CCC[C@@]2(CCN(Cc3ccncc3)C2)C1 | 11.1% (inactive) | –
O=C(OC1Cc2c(O)cc(O)cc2OC1c1cc(O)c(O)c(O)c1-c1c(C2Oc3cc(O)cc(O)c3CC2OC(=O)c2cc(O)c(O)c(O)c2)cc(O)c(O)c1O)c1cc(O)c(O)c(O)c1 (stereo not drawn) | – | 63.1 µM (active)
O=C1C=CC2=C3c4cc(O)c(O)cc4CC3(O)COC2=C1O (stereo not drawn) | – | 56.2 µM (active) and 25.1 µM (active)
O=c1c(O)c(-c2ccc(O)c(O)c2)oc2cc(O)cc(O)c12 | – | inactive and 79.4 µM (active)
O=S(=O)(c1ccccc1)N1CCC2(CCCN(c3ccccc3)C2)CC1 | 5.08% (inactive) | –
CC(=O)CC/C=C(\C)CC/C=C(\C)CC/C=C(\C)CCC=C(C)C | 24.4% (inactive) | –
Cc1ccc(C(=O)N(Cc2cc3cc4c(cc3nc2N2CCOCC2)CCC4)CC2CCCO2)cc1 (stereo not drawn) | -21% (inactive) | –
Cc1nc(N=Nc2ccc(S(=O)(=O)O)cc2S(=O)(=O)O)c(COP(=O)(O)O)c(C=O)c1O | – | inactive and 12.6 µM (active)
CC1O[C@@H](O[C@@H]2C(O)C[C@H](O[C@@H]3C(O)C[C@@H](OC4CC[C@@]5(C)C6CC(O)[C@@]7(C)C(C8=CC(=O)OC8)CC[C@@]7(O)C6CC[C@@H]5C4)OC3C)OC2C)CC(O)[C@H]1O (stereo partly drawn) | 14.6% (inactive) | –
CC(=O)N[C@@H](CSC/C=C(\C)CC/C=C(\C)CC/C=C(\C)CCC=C(C)C)C(=O)O | 32.8% [at 15.3 µM] (inactive) | 56.2 µM (active)
Cc1cc(C)cc(C(=O)N(C)[C@H](Cc2ccc(-c3ccccc3)cc2)C(=O)N[C@@H](Cc2c[nH]c3ccccc23)C(=O)O)c1 | – | 112 µM (active)
Cc1ccc(S(=O)(=O)O)cc1C | – | inactive
CN(CCOc1ccc(CC2SC(=O)NC2=O)cc1)c1ccccn1 (stereo not drawn) | 16.9% (inactive) | –
CCCCC/C=C\C/C=C\C/C=C\C/C=C\CCCC(=O)O | – | 70.8 µM (active) and inactive
Cc1cnc(-n2ncc(C(=O)NCC3COCCO3)c2C2CC2)nc1-c1cccs1 (stereo not drawn) | 9.72% (inactive) | –
Cn1cccc1C(=O)N1CCC[C@@]2(CCN(c3ncccn3)C2)C1 | 15.2% (inactive) | –
COc1cccc(Cn2c(=O)c(-c3ccc(F)c(F)c3)nc3cncnc32)c1 | -1.99% (inactive) | –

SMILES | activity change, negative = inhibition | Potency
COc1ccc(C(=O)C[n+]2ccccc2Cl)cc1 | 7.36% (inactive) | –
Nc1ncnc2c1nc(Sc1ccc(Cl)cc1)n2[C@H]1OC2COP(=O)(O)O[C@@H]2C1O (stereo partly drawn) | – | 0.316 µM (active)
Cc1ccccc1C1(CC(=O)N2CCN(C)CC2)CC(=O)N(Cc2ccncc2)C1=O (stereo not drawn) | 20.6% (inactive) | –
Cn1c(=O)c(-c2ccccc2)nc2cnc(Nc3ccccc3)nc21 | 19.1% (inactive) | –
CCOc1ccc(S(=O)(=O)O)c2cccnc12 | 11.2% (inactive) | –
O=C(NCC1Cc2cccc(-c3cnccn3)c2O1)c1ccc2c(c1)OCCO2 (stereo not drawn) | -2.15% (inactive) | –
CCCCCCCCCCCCC[N+](C)(C)Cc1ccccc1 | 0.354% (inactive) | –
COc1ccc(-c2nc3cc(C)ccc3cc2CN(C(=O)c2ccc(C)s2)C2CC2)cc1OC | 4.33% (inactive) | –
COC(=O)C[C@](O)(CCCC(C)(C)O)C(=O)O[C@@H]1C(OC)=CC23CCCN2CCc2cc4c(cc2[C@H]13)OCO4 (stereo partly drawn) | 23.6% (inactive) | –
Cc1cccc(/C=C/c2cccs2)n1 | 12.7% (inactive) | –
COc1ccc(C2Sc3ccccc3N(CCN(C)C)C(=O)[C@@H]2OC(C)=O)cc1 (stereo partly drawn) | – | inactive
CN1CCN(CCCN2c3ccccc3Sc3ccccc32)CC1 | 26.3% (inactive) | –
CC(C)c1ccc(CN2CCC3(CCC(CNC(=O)c4ccn(C)n4)O3)CC2)cc1 (stereo not drawn) | 19.7% (inactive) | –
O=c1c(-c2ccccc2)nc2cnc(Oc3cccc(Cl)c3)nc2n1C[C@H]1CCCO1 | 12.9% (inactive) | –
COc1ccc(CNc2ncnc3ccc(-c4ccc(N(C)C)cc4)cc23)c(OC)c1 | -8.56% (inactive) | –
CC(=O)N[C@@H](CSC/C=C(\C)CCC=C(C)C)C(=O)O | – | inactive
O=c1oc2c(O)c(O)cc3c(=O)oc4c(O)c(O)cc1c4c23 | – | inactive and 25.1 µM (active)
Cc1cc2ccccc2c[n+]1CC(=O)c1ccc(F)cc1 | 13.1% (inactive) | –
O=C(c1nc2ncccn2n1)N1CCOc2ccc(C(O)C(c3ccccc3)c3ccccc3)cc2C1 (stereo not drawn) | -1.68% (inactive) | –
O=c1cc(-c2ccc(O)c(O)c2)oc2cc(OC3OC(CO)C(O)C(O)C3O)cc(O)c12 (stereo not drawn) | – | 39.8 µM (active)
COC(=O)N1CCC[C@@]2(CCN(Cc3nccs3)C2)C1 | – | inactive
NC1=NC2C(N=C(Br)N2[C@@H]2O[C@H]3COP(=O)(O)O[C@@H]3[C@@H]2O)C(=O)N1 (stereo partly drawn) | -7.02% [at 201 µM] (inactive) | –

SMILES | activity change, negative = inhibition | Potency
CN(Cc1cnc2ccccn12)C1CCN(c2cccc(NC(=O)c3cccnc3)c2)CC1 | -5.71% (inactive) | –
Nc1ncnc2c1nc(Br)n2C1OC2COP(=O)(O)O[C@@H]2C1O (stereo partly drawn) | – | 0.708 µM (active)
O=c1c(-c2ccccc2)nc2cncnc2n1Cc1ccccc1 | 2.28% (inactive) | –
Cc1ccc(C(=O)Nc2cccc(-c3nc(CNC(=O)c4ccc(F)cc4Cl)c(C)o3)c2)s1 | -17.1% (inactive) | –
O=c1c(-c2ccccc2)coc2cc(O)cc(O)c12 | – | 79.4 µM (active)
O=c1c(O)c(-c2ccc(O)cc2)oc2cc(O)cc(O)c12 | – | inactive
CCCCCCC[n+]1ccc(C)c2ccccc21 | 11.7% (inactive) | –
CCCCCCCCCCCCN1[C@@H](CC(=O)O)c2cc(C(F)(F)F)ccc2S1(=O)=O | – | 89.1 µM (active)
CC1CC[C@@]2(C(=O)O)CCC3(C)C(=CCC4[C@]5(C)CC(O)C(O)[C@](C)(CO)C5C(O)C[C@@]43C)C2C1C (stereo partly drawn) | -17.8% (inactive) | –
Oc1cc(O)c2c(c1)OC(c1cc(O)c(O)c(O)c1)C(O)C2 (stereo not drawn) | -8.05% (inactive) | –
COc1cc(OC)c(/C=C/c2ccc3ccccc3n2)c(OC)c1 | 11.9% (inactive) | –
C/C(N[C@@H]1CSCC1O)=C1/C(=O)CC2[C@@H]1C2(C)C (stereo partly drawn) | 8.88% (inactive) | –
Cc1c(C(=O)N(C)C(C)C)sc2ncnc(NCCCN3CCOCC3)c12 | 14.4% (inactive) | –
COc1ccc(-n2c(CNC(=O)c3ccccc3C(F)(F)F)nnc2SC)cc1 | 4.49% (inactive) | –
Oc1ccc(C2Oc3cc(O)cc(O)c3CC2O)cc1 (stereo not drawn) | 2.55% (inactive) | –
Nc1ccc(O)cc1 | -22.7% [at 320 µM] (inactive) | –
CCCCCCCCCCCC[n+]1ccc(C)c2ccccc21 | -26.9% (inactive) | –
CC1(C)CC2/C(CO)=C/C=C/[C@](C)(O)CC[C@]21O (stereo partly drawn) | 8.31% (inactive) | –
Cc1nc(N=Nc2cc(S(=O)(=O)O)c3cc([N+](=O)[O-])cc(S(=O)(=O)O)c3c2)c(COP(=O)(O)O)c(C=O)c1O | 26.4% [at 75.8 µM] (inactive) | –
Cc1cccc(C(=O)NCc2nc(-c3cccc(NC(=O)C4CCCN(C)C4)c3)oc2C)n1 (stereo not drawn) | 12.9% (inactive) | –
C[C@@H](NC(=O)/C(C#N)=C/c1ccc(O)c(O)c1)c1ccccc1 | 35.9% [at 75.8 µM] (inactive) | –
CCCCC(CC)COC(=O)c1ccccc1O (stereo not drawn) | 24.3% (inactive) | –

SMILES | activity change, negative = inhibition | Potency
O=C(c1n[nH]c2c1CCCC2)N1CCOc2ccc(C(O)C3CCCCC3)cc2C1 (stereo not drawn) | – | inactive
CCCCCCCCCCCCC(O)C(=O)O (stereo not drawn) | -12.9% [at 15.3 µM] (inactive) | –
O=c1cc(-c2ccc(O)c(O)c2)oc2cc(O)cc(O)c12 | – | 50.1 µM (active) and 39.8 µM (active)
COc1cccc(CN2Cc3cccc4c3[C@H](C=CC4)CC2=O)c1 | -0.201% (inactive) | –
O=c1c(O)c(-c2cc(O)c(O)c(O)c2)oc2cc(O)cc(O)c12 | – | 35.5 µM (active) and 39.8 µM (active) and inactive
Oc1ccc(CCNCCCCCCNCCc2ccccc2)cc1O | – | inactive
Nc1ncnc2c1nc(Cl)n2C1OC(CO)C(O)C1O (stereo not drawn) | 19.2% (inactive) | –
CC(C)c1ccc2c(c1)c(SC(C)(C)C)c(CC(C)(C)C(=O)O)n2Cc1ccc(Cl)cc1 | – | 28.2 µM (active)
O=C(NCC1CCC2(CCN(Cc3c[nH]c4ccccc34)CC2)O1)C1CCOCC1 (stereo not drawn) | 2.25% (inactive) | –
O=C(O)/C=C/c1ccc2c(c1)S(=O)(=O)N(C1CCCC1)[C@H]2CC(=O)O | -10.5% (inactive) | –
COc1cc(=O)n2c(c1C(=O)N(C)Cc1nonc1C)CCN(Cc1ccc(F)cc1)CC2 | -0.441% (inactive) | –
CCC1C(=O)NCCN1Cc1ccc2c(c1)CN(Cc1cc(OC)ccc1OC)CCO2 (stereo not drawn) | – | inactive
COC(=O)c1c(OCCN2CCCCC2)cc(=O)n2c1CCN(Cc1cccc3nccnc13)CC2 | -0.569% (inactive) | –
Cc1noc(C)c1-c1cc(N(C)C)ncn1 | 17.9% (inactive) | –
CCCCCCCCN1[C@@H](CC(=O)O)c2cc(C(F)(F)F)ccc2S1(=O)=O | 9.17% (inactive) | –
CC1CN(CC(=O)NCCc2ccncc2)Cc2ccccc2O1 (stereo not drawn) | 13.3% (inactive) | –
CCCCCCCC/C=C\C/C=C\C/C=C\CCCC(=O)O | 9.96% [at 15.3 µM] (inactive) | –
[N-]=[N+]=Nc1nc2c(N)ncnc2n1C1OC(CO)C(O)C1O (stereo not drawn) | -15.6% (inactive) | –
COC(=O)c1ccc(-c2cccc3c2OC(CNC(=O)c2ccc4c(c2)OCCO4)C3)nc1 (stereo not drawn) | 7.71% (inactive) | –
CCCCCCCCCCCCCCCC[N+](C)(C)Cc1ccccc1 | – | 112 µM (active)
O=C(c1csnn1)N1CCC[C@@]2(CCN(c3ncccn3)C2)C1 | 16.4% (inactive) | –
